In PubChem BioAssay (NCI):
Where “and” joins values, the source holds several entries; their conditions need not be identical. Identical values can stand only once. This is part of a sample that, as a whole, favours compounds with a hit. Of some 83,000 tested, about 20% had one in any assay.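 The test compound was applied at a single concentration to cells in 96-well plates for 48 hours, and percent growth was recorded.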 Calls of active or inactive are those of the source. Rule for the calls: active = growth percent below 10; inactive = the rest.

Columns and labels:
Experiment in all cases: NCI-60 one-dose screen, 48 h (100 = growth as untreated, 0 = no growth, -100 = all killed)
Conditions in all cases: 10 µM unless noted
HCT-15 colon = system: HCT-15 colon
HT29 colon = system: HT29 colon
SNB-75 CNS = system: SNB-75 CNS
SNB-19 CNS = system: SNB-19 CNS
U251 CNS = system: U251 CNS
PC-3 prostate = system: PC-3 prostate
SK-MEL-5 melanoma = system: SK-MEL-5 melanoma
UACC-62 melanoma = system: UACC-62 melanoma
LOX IMVI melanoma = system: LOX IMVI melanoma
SK-MEL-28 melanoma = system: SK-MEL-28 melanoma

Measured: growth

CC12OC(CC(O)C1O)n1c3ccccc3c3c4c(c5c6ccccc6n2c5c31)C(=O)N(CCN1CCOCC1)C4=O (stereo not given)
inactive: SK-MEL-28 melanoma 34.6%
active: HCT-15 colon 9.81% | HT29 colon 2.31% | SNB-75 CNS -5.19% | SNB-19 CNS 8.99% | U251 CNS 3.67% | PC-3 prostate 7.32% | SK-MEL-5 melanoma -44.5% | UACC-62 melanoma -52% | LOX IMVI melanoma -61.1%

COc1cc(NC2CCCCC2O)c2nc(-c3ccc(Cl)cc3)ccc2c1 (stereo not given)
inactive: HCT-15 colon 49.6% and 62.8% | HT29 colon 54.2% and 67.9% | SNB-75 CNS 82% and 103% | SNB-19 CNS 83.4% and 93.6% | U251 CNS 56.8% and 68.8% | PC-3 prostate 70.1% | SK-MEL-5 melanoma 96.6% and 98.1% | UACC-62 melanoma 83.7% and 94.7% | LOX IMVI melanoma 41.4% and 77% | SK-MEL-28 melanoma 94.2% and 96.7%

Cc1ccc(C(=O)c2ccc(CC(=O)N=Nc3c(O)[nH]c4ccc(OC(F)(F)F)cc34)n2C)cc1
inactive: HCT-15 colon 93.3% | HT29 colon 107% | SNB-75 CNS 82.1% | SNB-19 CNS 94% | U251 CNS 97% | PC-3 prostate 98.6% | SK-MEL-5 melanoma 97.3% | UACC-62 melanoma 106% | LOX IMVI melanoma 89.8% | SK-MEL-28 melanoma 99.9%

COc1ccc(C/C(C)=C(\c2ccc(O)cc2)c2ccc(OCCCN(C)C)cc2)cc1
inactive: HCT-15 colon 89.7% | HT29 colon 77.6% | SNB-75 CNS 84.1% | SNB-19 CNS 100% | U251 CNS 80.5% | PC-3 prostate 83.4% | SK-MEL-5 melanoma 98.4% | UACC-62 melanoma 108% | LOX IMVI melanoma 88.9% | SK-MEL-28 melanoma 112%

COc1c(O)c(O)cc2c3c(oc12)CC(c1ccc2c(c1)OCO2)CC3=O (stereo not given)
active: UACC-62 melanoma 4.1%
inactive: HCT-15 colon 42.1% | HT29 colon 93.4% | SNB-75 CNS 84.5% | SNB-19 CNS 77.8% | U251 CNS 76.2% | PC-3 prostate 76.1% | SK-MEL-5 melanoma 31.4% | LOX IMVI melanoma 25.3% | SK-MEL-28 melanoma 47%

CCN(C(=O)N1CCN(c2cc3c(cc2F)c(=O)c(C(=O)O)cn3C2CC2)CC1)c1nc(-c2ccccc2)cs1
active: HCT-15 colon 9.62% | LOX IMVI melanoma -11.1%
inactive: HT29 colon 10.9% | SNB-75 CNS 31.3% | SNB-19 CNS 22.5% | U251 CNS 20.7% | PC-3 prostate 11.5% | SK-MEL-5 melanoma 11.7% | UACC-62 melanoma 13.1% | SK-MEL-28 melanoma 41.8%

Oc1ccccc1C=Nc1ccc(N2CCN(c3ccccc3)CC2)cc1
inactive: HCT-15 colon 99.8% | HT29 colon 99.5% | SNB-75 CNS 79.9% | SNB-19 CNS 107% | U251 CNS 99.9% | PC-3 prostate 77.8% | SK-MEL-5 melanoma 97.2% | UACC-62 melanoma 95.4% | LOX IMVI melanoma 98.5% | SK-MEL-28 melanoma 109%

NNCCc1ccccc1
inactive: HCT-15 colon 99.7% and 91.6% | HT29 colon 96.5% and 100% | SNB-75 CNS 107% and 78.7% | SNB-19 CNS 98.5% and 102% | U251 CNS 104% and 93.7% | PC-3 prostate 92% and 94.6% | SK-MEL-5 melanoma 90.7% and 93.7% | UACC-62 melanoma 89.9% | LOX IMVI melanoma 98.2% and 88% | SK-MEL-28 melanoma 110% and 95.5%

COC(=O)c1c2c(c(C)[n+]([O-])c1C)C(=O)C(NCCN1CCOCC1)=CC2=O
inactive: HCT-15 colon 69.1% | HT29 colon 27.4% | SNB-75 CNS 106% | SNB-19 CNS 87.5% | U251 CNS 83.6% | PC-3 prostate 75.2% | SK-MEL-5 melanoma 48.5% | UACC-62 melanoma 68.4% | LOX IMVI melanoma 57.2% | SK-MEL-28 melanoma 95.2%

O=C(NCc1cccnc1)/C(=C\c1ccc(Br)cc1)S(=O)(=O)c1ccccc1
active: HCT-15 colon -33.2% | HT29 colon -72.2% | SNB-75 CNS 9.38% | SNB-19 CNS -2.37% | U251 CNS -87.1% | PC-3 prostate -0.986% | SK-MEL-5 melanoma -17.9% | UACC-62 melanoma -31.3% | LOX IMVI melanoma -89.5% | SK-MEL-28 melanoma -39.3%

O=C(/C=C\c1ccc(Cl)c(Cl)c1)c1ccccc1
inactive: HCT-15 colon 65.6% and 100% | HT29 colon 37.5% and 88.8% | SNB-75 CNS 98.5% and 99.9% | SNB-19 CNS 86.9% and 98.4% | U251 CNS 85.3% | PC-3 prostate 98.8% and 87.6% | SK-MEL-5 melanoma 97.2% and 101% | UACC-62 melanoma 91.7% and 95.9% | LOX IMVI melanoma 10.8% and 91.5% | SK-MEL-28 melanoma 102% and 108%

Cc1nn(-c2nc(-c3cc4ccccc4oc3=O)cs2)c(C)c1N=Nc1ccccc1
inactive: HCT-15 colon 106% | HT29 colon 103% | SNB-75 CNS 89.4% | SNB-19 CNS 101% | U251 CNS 88.8% | PC-3 prostate 106% | SK-MEL-5 melanoma 101% | UACC-62 melanoma 86.6% | LOX IMVI melanoma 96.7% | SK-MEL-28 melanoma 108%

Clc1ccc2c(NCCN3CCN(c4ccnc(N5CCCC5)n4)CC3)ccnc2c1
active: HCT-15 colon 0.29% | HT29 colon 6.82% | U251 CNS 6.81% | SK-MEL-5 melanoma -16.8% | UACC-62 melanoma -29.5% | LOX IMVI melanoma -70.1% | SK-MEL-28 melanoma -17.6%
inactive: SNB-75 CNS 90.7% | SNB-19 CNS 53.7% | PC-3 prostate 58.6%

O=C(Oc1ccc(CO[N+](=O)[O-])cc1)c1ccccc1
active: HCT-15 colon -83% | HT29 colon -60% | SNB-75 CNS -97.9% | SNB-19 CNS -78.8% | U251 CNS -91.2% | PC-3 prostate -91.7% | SK-MEL-5 melanoma -96.1% | UACC-62 melanoma -76.3% | LOX IMVI melanoma -87.4% | SK-MEL-28 melanoma -71.9%

CC(C)=CCc1cc(O)c(O)c2oc3cc(O)cc(O)c3c(=O)c12
inactive: HCT-15 colon 22.3% | HT29 colon 91.7% | SNB-75 CNS 60.2% | SNB-19 CNS 52.6% | U251 CNS 41% | PC-3 prostate 68.8% | SK-MEL-5 melanoma 56.1% | UACC-62 melanoma 54% | LOX IMVI melanoma 32.6% | SK-MEL-28 melanoma 84.4%

c1ccc(-c2cc(-c3cc(-c4ccccc4)on3)no2)cc1
inactive: HCT-15 colon 17.5% | HT29 colon 21.2% | SNB-75 CNS 123% | SNB-19 CNS 101% | U251 CNS 73.8% | PC-3 prostate 128% | SK-MEL-5 melanoma 101% | UACC-62 melanoma 89.7% | LOX IMVI melanoma 69.2% | SK-MEL-28 melanoma 102%

CC(=O)c1c(C)nc2ccccc2c1/C=C/c1cccc(C)c1
inactive: HCT-15 colon 31.3% | HT29 colon 18.5% | SNB-75 CNS 60% | SNB-19 CNS 74.1% | U251 CNS 49.8% | PC-3 prostate 65.8% | SK-MEL-5 melanoma 54.3% | UACC-62 melanoma 47.8% | LOX IMVI melanoma 42% | SK-MEL-28 melanoma 75%
